The structures appear in SMILES notation. The source made the active and inactive calls. How the source made its calls: active means hit-call score of the fitted dose curve at least 0.9, where 1 is the maximum; inactive means score below 0.9.

In PubChem BioAssay (EPA / NIEHS) one finds outcome and AC50 data, which are given here for 40 compounds.

Read-out in the assay: solute carrier (SLC22A1), SLC22A1 (gene 6580)
In words: LTEA_HepaRG_SLC22A1: Life Technologies and Expression Analysis (LTEA) Assay for solute carrier (SLC22A1) using HepaRG (AID 2283524).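 On AC50: TaqMan qRT-PCR normalized to ACTB GAPDH and POLR2A housekeeping genes.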 To be noted: mRNA level, 48 h; actives raise or lower the signal. How it is done: LTEA_HepaRG is a cell based, multiplexed-readout assay that uses HepaRG, a human liver cell line, with measurements taken at 48 hours after chemical dosing on a 96-well plate.LTEA_HepaRG_SLC22A1 is one of 102 assay component(s) measured in the LTEA HepaRG cell culture assay. It is a marker of NR mediated transport.Data from the assay component LTEA_HepaRG_SLC22A1 was analyzed into 1 endpoint. This assay endpoint, LTEA_HepaRG_SLC22A1, was analyzed with bidirectional fitting relative to DMSO as the negative control and baseline of activity. Using a type of inducible reporter, measures of mRNA induction for gain or loss-of-signal activity can be used to understand regulation of transcription factor activity. To generalize the intended target to other relatable targets, this assay endpoint is annotated to the transporter intended target family, where the subfamily is organic cation transporter.
A total of 1060 chemcials from the ToxCast library were tested in eight-point concentration-response experiments. Cell culture and cytotoxicity assays were conducted at Thermo Fisher Scientific's Custom Services facility (Madison, WI). A single lot of human HepaRG cells (Thermo Fisher Scientific, Frederick, MD) was used for the cell culture experiments. 96-well format collagen type I coated plates of human HepaRG cells were prepared using established methods. Briefly, cryopreserved HepaRG cells were thawed, plated at a density of approximately 100,000 cells/well in HepaRG Thaw, Plate, and General Purpose media (HPRG770, Thermo Fisher Scientific), and incubated for 48 hours. 0.5% DMSO was selected as vehicle control to balance the requisite need of DMSO in HepaRG cultures to maintain differentiation (for example, baseline metabolism, proportions of hepatocytes vs. cholangiocytes), while enabling further hepatic receptor pathway activation (for example, PXR and CAR) in response to chemical exposure. 48 hours after plating, the culture medium was replaced with HepaRG Serum-Free Incudtion Media. Cells were exposed to each test chemical in duplicate and maintained in CO2 incubators for another 48 hours. Chemical plates were thawed to room temperature and 200x concentrations of treatment groups were prepared. 8-point conentration-reponse curves were made with the highest exposure at 100 uM, followed by half-log dilutions, all in 0.5% DMSO. Each test plate contained variouse controls, induction positive controls (1mM phenobarbital), cytotoxicity positive controls ([…] aflatoxin B1), vehicle controls (0.5% DMSO), and total lysis controls (0.5% DMSO). Cell morphology images were taken using an Essen IncuCyte FLR automated microscope, with six 96-well plates imaged in about 24 minutes. Images were captured and exported and JPEG files. Spent culture media was transfered to black-well plates for the LDH assay, and remaining media was sorted at -80 C for later use. Cells were treated with RLT buffer and frozen until shipped for gene expression analysis. Total RNA was isolated from the cell suspension in 75 uL of Buffer RLT (Qiagen, Germantown, MD 20874) by Quintiles/Expression Analysis (Durham, NC) using a custom isolation procedure. Total RNA from each plate well was transferred to a preamplification plate. Fluidigm's 96.96 Dynamic ArrayTM (Fluidigm, Amsterdam, the Netherlands) technology was used for gene expression analyses by quantitative reverse transcription polymerase chain reaction (qRT-PCR, performed by Quintiles/Expression Analysis, Durham, NC)89. Standard TaqManTM Assays (Applied Biosystems/ThermoFisher Scientific, Foster City, CA) were used to assess the expression of 93 genes selected based on their selectivity and sensitivity to important hepatic receptors known to be modulated by environmental chemicals; importance in human hepatocyte functionality; and hepatotoxicity. […]
As for `CCCCOC(=O)c1ccccc1C(=O)OCc1ccccc1`, the outcome was inactive.

Turning to `OCCCl`, the call was inactive.

As for `Clc1ccc(Cl)c(Cl)c1`, the concentration at half-maximal activity (AC50) is 20 µM (active).

`O=C1CCCO1`: the compound was classed as inactive.

With `N#CC(Br)(Br)C(N)=O`, the call was inactive.

Turning to `O=[N+]([O-])c1ccc(Oc2ccc(Cl)cc2Cl)cc1`, the call was inactive.

Take `C[N+](C)(C)CC1CO1` (stereo not given): the outcome was inactive.

`COP(=S)(OC)SCN1C(=O)c2ccccc2C1=O`: the compound was called inactive.

Consider `Nc1ccc(N=Nc2ccccc2)cc1`, for which the half-maximal activity concentration (AC50) is 13.6 µM (active).

For the compound `CN(C)c1ccccc1`, the result was inactive.

As to `CO[C@@H]1[C@H](OC(=O)NC(=O)CCl)CC[C@]2(CO2)[C@H]1[C@@]1(C)O[C@@H]1CC=C(C)C`, the compound was classed as inactive.

In the case of `CCCCCCCCOC(=O)c1ccc(C(=O)OCCCCCCCC)c(C(=O)OCCCCCCCC)c1`, the result was inactive.

For `c1ccc2c(c1)oc1ccccc12`, the compound was called inactive.

Regarding `CS(=O)(=O)NC(=O)c1cc(Oc2ccc(C(F)(F)F)cc2Cl)ccc1[N+](=O)[O-]`, the result was inactive.

Consider `CN(C)c1ccc(C(=O)c2ccc(N(C)C)cc2)cc1`, for which the AC50 is 50 µM (active).

As for `CC(C)(C)OOC(=O)c1ccccc1`, the result was inactive.

For the compound `Cc1ccc(N)cc1`, the result was inactive.

Take `CNC(=O)Oc1cccc2c1OC(C)(C)C2`: the result was inactive.

On to `Cc1ccc(N=C=O)cc1N=C=O`, for which the AC50 was 30.6 µM (active).

Consider `Nc1ccc(Cc2ccc(N)cc2)cc1`, for which the call was inactive.

With `CC(C)COC(=O)c1ccccc1C(=O)OCC(C)C`, the result was inactive.

Consider `CCC(C)c1ccc(O)cc1` (stereo not given), for which the outcome was inactive.

As to `ClC1=C(Cl)[C@]2(Cl)[C@H]3[C@H]([C@@H]4C=C[C@H]3C4)[C@@]1(Cl)C2(Cl)Cl`, the concentration at half-maximal activity (AC50) is 9.92 µM (active).

Take `ClCCOCCCl`: the compound was called inactive.

For `C[C@]12C=CC3=C4CCC(=O)C=C4CC[C@H]3[C@@H]1CC[C@@H]2O`, the AC50 is 41 µM (active).

Regarding `CCN(CC)N=O`, the result was inactive.

Take `O=[N+]([O-])C(Br)(CO)CO`: the result was inactive.

Take `CCCCCCCCn1sccc1=O`: the AC50 is 78.4 µM (active).

For `Cn1cc(-c2ccccc2)c(=O)c(-c2cccc(C(F)(F)F)c2)c1`, the call was inactive.

Consider `CCCCCCCCCCCCCN1CC(C)OC(C)C1` (stereo not given), for which the result was inactive.

For `c1ccc(C2CO2)cc1` (stereo not given), the outcome was inactive.

Regarding `CC(C)(C)C(O)(CCc1ccc(Cl)cc1)Cn1cncn1` (stereo not given), the half-maximal activity concentration (AC50) is 73.2 µM (active).

As for `O=P(OCCCl)(OCCCl)OCCCl`, the compound was classed as inactive.

Consider `Cc1cccc(N)c1N`, for which the AC50 is 47.4 µM (active).

As for `CN(C)[C@@H]1C(=O)C(C(N)=O)=C(O)[C@@]2(O)C(=O)C3=C(O)c4c(O)cccc4[C@@](C)(O)[C@H]3C[C@@H]12`, the compound was called inactive.

With `OCCOCCO`, the result was inactive.

In the case of `CCC12COCN1COC2`, the outcome was inactive.

In the case of `[As]#[In]`, the call was inactive.

For the compound `N#CC(Br)Br`, the call was inactive.

For the compound `CCOC(=O)[C@]1(c2ccccc2)Oc2ccccc2[C@@H]1N`, the AC50 is 84.2 µM (active).
